The whole screen tested about 1,200 compounds, of which about 480 (40%) were called active. Inconclusive results (about 29%) are left out. Calls come from the whole dose curve; as a rule, active = well fitted inhibition curve with a large enough effect; inconclusive = small, poorly fitted or top-dose-only effect; inactive = no such curve, though single readings can be large or run the other way. Some of the results follow.
Assay: qHTS Assay to Find Inhibitors of Chronic Active B-Cell Receptor Signaling: Hit Validation in Primary Screen; note: nearly all actives have a fitted effect of over 75% in size
Settings: ABC-DLBCL IkB-luc/CBR ratio luminescence, 4 h; series mostly up to 46.1 µM; activity change, negative = inhibition: at the top concentration
Method in brief: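 Concentration series (3 nM to 46 uM) tested on TMD8 cells induced with doxycycline for 4 h. Filter-corrected green (IkBa fusion) over red (unfused) luciferase signal; Data were normalised to 10 uM MG-132 and untreated cell wells.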
% is set by controls: 0 for no effect and ±100 for the full control effect; potency is the fitted concentration of half-maximal effect.

**Q.** With O=C(CSc1cccc[n+]1[O-])CSc1cccc[n+]1[O-] as the compound, how does the “activity change, negative = inhibition” value read?
**A.** -7% (inactive)

**Q.** For CC(C)Oc1ccccc1C1CC(=O)Nc2cc3c(cc21)OCCO3 (centres undefined), which Potency is on record?
**A.** 8.2 µM (active)

**Q.** With COc1ccc(-c2c(C)nn3c(N)c(C#N)cnc23)cc1OC as the compound, how does the Potency read?
**A.** 20.6 µM (active)

**Q.** With C=CCNc1ncnc2c1ncn2C1OC(CO)C(O)C1O (centres undefined) as the compound, how does the Potency read?
**A.** 23.1 µM (active)

**Q.** For COc1ccc2c(c1)C(C)=CC(C)(C)N2S(=O)(=O)c1ccc(Br)cc1, which Potency is on record?
**A.** 3.26 µM (active)

**Q.** Which “activity change, negative = inhibition” value does the source give for O=S1(=O)[C@H]2C[C@H](CO)O[C@@]2(CO)CN1Cc1ccc(-c2cccc(Cl)c2)cc1 here?
**A.** -24.2% (inactive)

**Q.** With O=C(COc1ccc(Oc2ccccc2)cc1)NCc1cn2ccccc2n1 as the compound, how does the Potency read?
**A.** 11.6 µM (active)

**Q.** For O=C1N[C@H]2CC=C[C@H]2Nc2ccccc21, which “activity change, negative = inhibition” value is on record?
**A.** -10.4% (inactive)

**Q.** With CC1CCN(C(=O)CCCOc2cc(=O)n(C)c3ccccc23)CC1 as the compound, how does the Potency read?
**A.** 23.1 µM (active)

**Q.** Which Potency does the source give for Cc1ccc(C)c(NS(=O)(=O)c2ccc(-c3cnc(C4CC4)o3)cc2)c1 here?
**A.** 1.03 µM (active)

**Q.** For ClC(Cl)(Cl)c1nc2ccccc2n2nncc12, which Potency is on record?
**A.** 18.4 µM (active)

**Q.** Which Potency does the source give for Cc1ccc(CNC(=O)Cc2ccc(-n3c(=O)[nH]c4ccsc4c3=O)cc2)cc1 here?
**A.** 4.11 µM (active)

**Q.** For O=C(Nc1nc2ccc(F)cc2s1)c1ccccn1, which Potency is on record?
**A.** 1.46 µM (active)

**Q.** For CCOC(=O)C(C)Oc1cccc2c(=O)n(CC(=O)NCc3ccc4c(c3)OCO4)ccc12 (centres undefined), which Potency is on record?
**A.** 20.6 µM (active)

**Q.** For COc1ccc(NC(=S)NC(=O)/C=C/c2ccco2)cc1, which “activity change, negative = inhibition” value is on record?
**A.** -12.3% (inactive)

**Q.** For COc1cccc(C(=O)Nc2ccc3c(cc2=O)[C@@H](NC(C)=O)CCc2cc(OC)c(OC)c(OC)c2-3)c1, which Potency is on record?
**A.** 23.1 µM (active)

**Q.** For COc1cc(C(=O)O/N=C(\N)c2ccc([N+](=O)[O-])cc2)cc(OC)c1OC, which “activity change, negative = inhibition” value is on record?
**A.** 51.1% (inactive)

**Q.** Which Potency does the source give for COc1ccc(/C=N\NC(=O)c2ccccc2F)cc1COc1ccc(F)cc1F here?
**A.** 3.26 µM (active)

**Q.** Which “activity change, negative = inhibition” value does the source give for CN(CC(=O)Nc1ccccc1C(F)(F)F)C(=O)c1ccccc1Sc1ccccc1C#N here?
**A.** -11.6% (inactive)

**Q.** With Oc1[nH]c2ccc(Br)cc2c1N=NC(=S)Nc1ccc(F)cc1 as the compound, how does the “activity change, negative = inhibition” value read?
**A.** 6.69% (inactive)

**Q.** Which Potency does the source give for COc1cc2cnc(-c3ccccc3)cc2cc1OC here?
**A.** 20.6 µM (active)

**Q.** Which Potency does the source give for CCN(CC)c1ccc2c(cc1=O)[C@@H](NC)CCc1cc(OC)c(OC)c(OC)c1-2 here?
**A.** 5.8 µM (active)

**Q.** With Cc1noc(C)c1COc1ccc(CC(=O)NCc2ccccc2)cc1 as the compound, how does the Potency read?
**A.** 14.6 µM (active)

**Q.** For Cc1cccc(NC(=S)N=Nc2c(O)n(C)c3ccc(S(=O)(=O)N4CCOCC4)cc23)c1, which “activity change, negative = inhibition” value is on record?
**A.** -17.4% (inactive)

**Q.** For CCOC(=O)C1C(C(=O)OC)=C(c2ccc(OC)cc2)c2ccccc2N1S(=O)(=O)C(F)(F)F (centres undefined), which “activity change, negative = inhibition” value is on record?
**A.** -14% (inactive)

**Q.** Which “activity change, negative = inhibition” value does the source give for CCOc1ccccc1N=NC1C(=O)N(C(N)=S)N=C1C (centres undefined) here?
**A.** 24.5% (inactive)

**Q.** For COc1cc(OC)cc(-c2cc3cc4c(cc3cn2)OCO4)c1, which Potency is on record?
**A.** 3.66 µM (active)

**Q.** For COc1cc(OC)cc(C(=O)Oc2c(CN3CCOCC3)cc(Cl)c3cccnc23)c1, which “activity change, negative = inhibition” value is on record?
**A.** 36.6% (inactive)

**Q.** Which Potency does the source give for O=C(CNC(=O)c1ccco1)N=Nc1c(O)n(CCc2ccccc2)c2ccccc12 here?
**A.** 5.8 µM (active)

**Q.** With COc1ccc(-c2noc(CSc3nc(N)c(-c4ccccc4)c(=O)[nH]3)n2)cc1OC as the compound, how does the Potency read?
**A.** 7.31 µM (active)

**Q.** With CCN(CC)c1ccc2c(c1)OC(N)=C(C#N)C2c1cccnc1 (centres undefined) as the compound, how does the Potency read?
**A.** 1.03 µM (active)

**Q.** With Cc1cc(C)c2nc3sc(C(=O)N4CCOCC4)c(N)c3cc2c1 as the compound, how does the Potency read?
**A.** 1.46 µM (active)

**Q.** Which “activity change, negative = inhibition” value does the source give for Cc1cccc(N(C)S(=O)(=O)c2ccc(-c3cc(C)no3)s2)c1 here?
**A.** 65.2% (inactive)

**Q.** For COc1ccc(S(N)(=O)=O)cc1C(=O)OCCCOC(=O)c1cc(S(N)(=O)=O)ccc1OC, which “activity change, negative = inhibition” value is on record?
**A.** -13.5% (inactive)

**Q.** Which “activity change, negative = inhibition” value does the source give for Cn1c(=S)c2[nH]c(SCCN3CCCC3)nc2n(C)c1=O here?
**A.** 3.37% (inactive)

**Q.** For C/C(=N\NC(=O)COc1ccccc1-c1ccccc1)c1ccccn1, which “activity change, negative = inhibition” value is on record?
**A.** 41.6% (inactive)

**Q.** Which “activity change, negative = inhibition” value does the source give for COC(=O)c1cn(C(=O)c2ccc(OC)cc2)c2ccccc12 here?
**A.** 38.5% (inactive)

**Q.** For Oc1ccc(Nc2nc(-c3cccnc3)cs2)cc1, which Potency is on record?
**A.** 16.4 µM (active)

**Q.** Which “activity change, negative = inhibition” value does the source give for CSc1nc(N(C)NC(=O)c2ccc(Cl)cc2)c2ccccc2n1 here?
**A.** 37.4% (inactive)

**Q.** Which Potency does the source give for COc1cc2c(cc1OC)-c1cc(NC3CCCCC3)nc(=O)n1CC2 here?
**A.** 23.1 µM (active)

**Q.** With S=c1nc2ccccc2c2nc(-c3ccccc3)[nH]n12 as the compound, how does the Potency read?
**A.** 23.1 µM (active)

**Q.** With Cc1cccc(NC(=S)NNC(=O)CCn2cc(C)cn2)c1 as the compound, how does the “activity change, negative = inhibition” value read?
**A.** -3.27% (inactive)

**Q.** For O=C(O)CCCCCCCCc1cn(Cc2ccc(C(=O)c3ccccc3)cc2)nn1, which “activity change, negative = inhibition” value is on record?
**A.** 31.6% (inactive)

**Q.** For COc1cc(/C=N/N(C)c2ccccc2)ccc1O, which “activity change, negative = inhibition” value is on record?
**A.** 85.9% (inactive)

**Q.** With COCCCNC(=O)C(=O)Nc1ccc2c(c1)N(S(=O)(=O)c1cccs1)CCC2 as the compound, how does the Potency read?
**A.** 16.4 µM (active)

**Q.** With O=C(Cc1ccc(-n2c(=O)c3ccccc3n(Cc3ccccc3Cl)c2=O)cc1)NCC1CCCO1 (centres undefined) as the compound, how does the Potency read?
**A.** 2.59 µM (active)

**Q.** For COC(=O)COc1cccc2c(=O)n(CC(=O)NCc3ccccc3)ccc12, which Potency is on record?
**A.** 9.2 µM (active)

**Q.** For COc1ccc(CNc2nc(NCc3ccc(OC)cc3)c3ncn(C4CCCC4)c3n2)cc1, which Potency is on record?
**A.** 2.31 µM (active)

**Q.** Which Potency does the source give for Cc1ccc(/C=N/NC(=O)c2n[nH]c3c2CCCC3)cc1 here?
**A.** 0.206 µM (active)

**Q.** With CCOC(=O)COc1cccc2c(=O)n(CC(=O)NCc3ccc(F)cc3)ccc12 as the compound, how does the Potency read?
**A.** 3.26 µM (active)

**Q.** With COCCCNC(=O)C[C@H]1C[C@H](C(=O)N2CCCCC2)[C@@]2(C)c3[nH]c4ccc(Cl)cc4c3CCN2C1=O as the compound, how does the “activity change, negative = inhibition” value read?
**A.** -15.7% (inactive)

**Q.** With Cc1ccccc1C1=NC(C(F)(F)F)(C(F)(F)F)c2c(n(C)c(=O)n(C)c2=O)N1 as the compound, how does the “activity change, negative = inhibition” value read?
**A.** -19.6% (inactive)

**Q.** Which Potency does the source give for Clc1ccc2nc(-c3ccccc3)nc(C(Cl)Cl)c2c1 here?
**A.** 4.61 µM (active)

**Q.** Which Potency does the source give for O=S(=O)(Nc1cccc2ncccc12)c1cccs1 here?
**A.** 5.8 µM (active)

**Q.** For O=C(c1ccc(CS(=O)c2ccccc2Cl)o1)N1CCN(c2ccccc2)CC1 (centres undefined), which Potency is on record?
**A.** 14.6 µM (active)

**Q.** Which Potency does the source give for CC(=O)Nc1ccc(NS(=O)(=O)c2cc(-c3n[nH]c(=O)c4ccccc34)ccc2C)cc1 here?
**A.** 23.1 µM (active)

**Q.** For N#CCSc1nc(N)c(C#N)c(C2CCCCC2)c1C#N, which “activity change, negative = inhibition” value is on record?
**A.** -9.34% (inactive)

**Q.** For CC1=NN(C(N)=S)C(=O)C1N=Nc1cccc(C)c1 (centres undefined), which “activity change, negative = inhibition” value is on record?
**A.** 21% (inactive)

**Q.** With COc1cccc(N2CC(O)=C(c3nc4ccccc4s3)C2=N)c1 as the compound, how does the Potency read?
**A.** 23.1 µM (active)

**Q.** For COc1ccc(C2=Nn3c(nnc3C3CCCCC3)SC2)cc1OC, which Potency is on record?
**A.** 2.31 µM (active)

**Q.** For Cc1ccc(S(=O)(=O)Nc2cccc(-c3ccc4nncn4n3)c2)cc1, which Potency is on record?
**A.** 16.4 µM (active)

**Q.** With O=Cc1ccccc1OCCOc1ccccc1C=O as the compound, how does the Potency read?
**A.** 20.6 µM (active)

**Q.** With Cc1cc(C)n(-c2nc3ccccc3c(=O)n2OCC#N)n1 as the compound, how does the Potency read?
**A.** 23.1 µM (active)

**Q.** With O=C(Nc1ncc(Cc2ccc(SC(F)F)cc2)s1)c1ccc(OC(F)F)cc1 as the compound, how does the Potency read?
**A.** 0.651 µM (active)

Source: PubChem BioAssay AID651558 (National Center for Advancing Translational Sciences (NCATS), 2012)
